About 79,000 compounds went through this panel and 15% of them were active in at least one assay; those are over-represented in the sample as a whole. Activity calls are given as the source filed them. Rule as the data show it: active = growth inhibition above about 70%; inactive = the rest.
Key:
[1] = NCI Yeast Anticancer Drug Screen. Data for the rad50 strain (AID 155);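 also: 0% = growth of vehicle-only cultures of the same strain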; details: S. cerevisiae rad50 strain growth inhibition; at 50.0 µM; stronger effect = higher value
Outline: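 Compounds were tested on a yeast strain with an engineered DNA damage repair alteration; the reported value is growth inhibition normalised to vehicle treatment.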

[2] = NCI Yeast Anticancer Drug Screen. Data for the mec2-1 strain (AID 157); details: S. cerevisiae mec2-1 strain, at 50.0 µM, stronger effect = higher value
Outline: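 Mutant yeast (mec2-1) grown with compound; growth inhibition relative to vehicle control reported.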

[3] = NCI Yeast Anticancer Drug Screen. Data for the sgs1 mgt1 strain (AID 161);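 also: 0% = growth of cultures given vehicle only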; details: S. cerevisiae sgs1 mgt1 strain, at 50.0 µM, stronger effect = higher value
Outline: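 Compounds are added to genetically altered yeast, and growth is compared with cultures given vehicle alone to give percent inhibition.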

[4] = NCI Yeast Anticancer Drug Screen. Data for the cln2 rad14 strain (AID 165);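 also: 0% = growth equal to vehicle treated cultures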; details: S. cerevisiae cln2 rad14 strain, at 50.0 µM, stronger effect = higher value
Outline: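 Readout is yeast growth inhibition versus vehicle-treated controls, using a strain with cln2 and rad14 alterations exposed to compound.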

[5] = NCI Yeast Anticancer Drug Screen. Data for the bub3 strain (AID 167); details: S. cerevisiae bub3 mutant strain, at 50.0 µM, stronger effect = higher value
Outline: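 Growth of a checkpoint-deficient yeast mutant is measured after compound exposure. Values represent inhibition relative to vehicle.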

[6] = NCI Yeast Anticancer Drug Screen. Data for the mlh1 rad18 strain (AID 175); details: S. cerevisiae mlh1 rad18 strain growth inhibition; at 50.0 µM; stronger effect = higher value
Outline: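 Genetically defined yeast (DNA repair-deficient) exposed to compounds; growth inhibition determined relative to vehicle.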

Measured: growth inhibition

CN(C)c1nc2ccccc2[nH]1
inactive: [1] 2.6% | [2] -4.25% | [3] 11.9% | [4] -1.35% | [5] -4.85% | [6] -2%

O=[N+]([O-])c1cccc(C2CC(c3ccccc3)=NN2c2ccccc2)c1 (stereo unspecified)
inactive: [1] 2.9% | [2] -2.05% | [3] 0.25% | [4] -9.4% | [5] 10.4% | [6] -7.3%

Cc1nnc(-n2nc(-c3ccc(Cl)cc3)cc2N)[nH]c1=O
inactive: [1] 54% | [2] 12.1% | [3] 22.4% | [4] 12.8% | [5] 23.4% | [6] 34%

COC(=O)N/N=C/c1oc(-c2ccccc2)c(-c2ccccc2)c1[N+](=O)[O-]
inactive: [1] -2.15% | [2] -12.6% | [3] 16.5% | [4] 20.8% | [5] -10.1% | [6] -8.2%

CCCCCCCCC/C=C1\CCC(CN2CCOCC2)C1=O (stereo unspecified)
active: [1] 89% | [2] 92.8% | [3] 90.3% | [4] 89.6% | [5] 88.8% | [6] 88%

C#CCOC(=O)c1ccccc1O
inactive: [1] 15.2% | [2] 2.8% | [3] 17.4% | [4] 13.4% | [5] 16.9% | [6] 12.2%

N#CCCN(CCC#N)S(=O)(=O)c1ccccc1
inactive: [1] -3% | [2] 5.65% | [3] -4.9% | [4] -4.2% | [5] 14.1% | [6] -15.6%

c1ccc([Si](c2ccccc2)(c2ccccc2)c2ccc(-c3ccc([Si](c4ccccc4)(c4ccccc4)c4ccccc4)cc3)cc2)cc1
inactive: [1] 1.1% | [2] -0.75% | [3] -8.3% | [4] -4.35% | [5] -0.05% | [6] -15.9%

CCCCSC(CC(O)C(O)COC(=O)c1ccc([N+](=O)[O-])cc1)SCCCC (stereo unspecified)
inactive: [1] -12.1% | [2] 1.95% | [3] 2.7% | [4] 13% | [5] -4.85% | [6] -5.85%

C=CCNC(=O)N(CCC)CCCCC(NC(C)=O)C(=O)NCc1ccccc1 (stereo unspecified)
inactive: [1] 11.5% | [2] 7.5% | [3] -8.4% | [4] 18.6% | [5] 8.75% | [6] 4.35%

Cc1c(N)cc2c(c1[N+](=O)[O-])C(C)(C)CC2(C)C
inactive: [1] 3.15% | [2] -14.1% | [3] 1.6% | [4] -5.2% | [5] 11.9% | [6] -0.85%

Cn1c(=O)c2n[nH]nc2n(C)c1=O
inactive: [1] 7.25% | [2] -0.5% | [3] -0.35% | [4] -11.7% | [5] -14.8% | [6] 15.8%

C/C([O-])=N\[N+](C)(C)Cc1ccccc1
inactive: [1] -4.65% | [2] 0.8% | [3] -11.7% | [4] -23.4% | [5] -6.6% | [6] 5.8%

CN1CC(=O)N2CCCCC2C(c2ccccc2)C1 (stereo unspecified)
inactive: [1] -4.85% | [2] 2.85% | [3] -0.25% | [4] -34.7% | [5] -9.35% | [6] -1.25%

CC(=O)Oc1c(C)c2c(O)c3c1C1=C(OCOC1=C(C)C3=O)/C(C)=C\C(C)(O)C(O)C(C)C(O)C1C(=O)OC(C(C)C1O)C(C)(O)/C=C/C=C(C)C(=O)N2 (stereo unspecified)
inactive: [1] 16.2% | [2] 3.65% | [3] -10.4% | [4] 8.95% | [5] 9.7% | [6] 5.5%

CC(Oc1ccc2cc(C(=O)c3ccccc3)c(=O)oc2c1)C(=O)O (stereo unspecified)
inactive: [1] -4.25% | [2] 3.75% | [3] 19.2% | [4] 32.9% | [5] -0.1% | [6] 44.9%

Nc1ccc(N)c(Cl)c1
inactive: [1] -19.4% | [2] -15.8% | [3] -19.8% | [4] 14.7% | [5] -7.3% | [6] -2.85%

COc1cccc2sc(-n3c(C)nc4ccccc4c3=O)nc12
inactive: [1] 33.5% | [2] 12.5% | [3] 54.8% | [4] 17.9% | [5] 51.9% | [6] 40.5%

N#CC1=C(N)CCC(C#N)(c2ccccc2)C1 (stereo unspecified)
inactive: [1] 2.4% | [2] 2% | [3] 22.4% | [4] 14.8% | [5] 22.8% | [6] 8.2%

CS/C(=N\S(=O)(=O)c1cc(C)c(Cl)cc1Cl)NNc1cnc2ccccc2n1
inactive: [1] -12.1% | [2] -23.4% | [3] -7.1% | [4] 11.9% | [5] -17.2% | [6] 1.7%

O=C(/C=C\c1ccccc1)OC(c1ccccc1)c1ccc(Br)cc1 (stereo unspecified)
inactive: [1] 17.9% | [2] 6.25% | [3] 14.1% | [4] -3.95% | [5] -3.4% | [6] 8%

CC(NNC(=S)N1CCN(c2ccccn2)CC1)c1cccc[n+]1[O-] (stereo unspecified)
inactive: [1] 9.6% | [2] 5.4% | [3] 3.8% | [4] -11.2% | [5] 6.55% | [6] 11.9%

Clc1ccc(CNc2nc3ccccc3nc2-c2cccs2)c(Cl)c1
inactive: [1] -0.3% | [2] 16.8% | [3] 11.3% | [4] 5.25% | [5] 12.3% | [6] 18.7%

O=C(CCCn1cnc([N+](=O)[O-])n1)NCCCn1ccnc1[N+](=O)[O-]
inactive: [1] -26.2% | [2] -19.7% | [3] -26.1% | [4] -3.45% | [5] -34.8% | [6] -7.8%

CCOC(=O)c1c(C)c2c(n1Cc1ccccc1)CCCC2=O
inactive: [1] 15.5% | [2] 11.4% | [3] 38.5% | [4] 12.7% | [5] 23.9% | [6] 19.4%

CCN(CC)[Si](C)(C)N(CC)CC
inactive: [1] -20.2% | [2] -24.4% | [3] -1.2% | [4] -41% | [5] -4.5% | [6] 8.1%

O=C(NC1COB(c2cccc([N+](=O)[O-])c2)OC1c1ccc([N+](=O)[O-])cc1)C(Cl)Cl (stereo unspecified)
inactive: [1] 12.8% | [2] 27.9% | [3] 5.65% | [4] -23.9% | [5] 15.7% | [6] 63.5%

O=C(Nc1ccc(Cl)cc1)c1cc2cc(N=Nc3ccc(Br)cc3)ccc2oc1=O
inactive: [1] -18.1% | [2] 9.75% | [3] -13.3% | [4] -1.65% | [5] -23.9% | [6] -6.65%

C#CCI
inactive: [1] 20.9% | [2] 6.5% | [3] 6.95% | [4] 33.9% | [5] 7.35% | [6] 17.5%

Ic1ccccc1/C=C/c1ccccn1
inactive: [1] 14.6% | [2] 11.3% | [3] 28.7% | [4] -54.6% | [5] 31.8% | [6] -0.2%

COC(=O)Cc1[nH]c(C(=O)OC)c(C)c1C(=O)OC
inactive: [1] -6.7% | [2] -7.45% | [3] -3.15% | [4] -21.1% | [5] -6.95% | [6] -2.2%

C/C=C(/C)C(=O)O[C@H]1CC[N+]2([O-])CC=C(COC(=O)[C@@](O)([C@H](C)OC)C(C)(C)O)[C@H]12 (stereo partly specified)
inactive: [1] -13.1% | [2] -5.1% | [3] -3.45% | [4] 7.5% | [5] 6.75% | [6] 12.5%

CC1=Nc2nc(=N)nc3cccc(n23)N1
inactive: [1] -3.55% | [2] -6.55% | [3] -7% | [4] -6% | [5] -7.7% | [6] 5.95%

O=C(O)CCC(NC(=O)/C(=C/c1ccccc1)NC(=O)c1ccccc1)C(=O)O (stereo unspecified)
inactive: [1] 4.8% | [2] 6.55% | [3] 31% | [4] 8.75% | [5] 18.2% | [6] -10.4%

CCOC(=O)N(C)N=NCCCl
inactive: [1] 15.2% | [2] 2.2% | [3] -5.05% | [4] -26.9% | [5] 8.2% | [6] -4.9%

CCOC(=O)C(C=C(C)C)(CC)C(=O)OCC
inactive: [1] 2.5% | [2] -17% | [3] -5.7% | [4] -4.55% | [5] -17.1% | [6] -21.9%

C/C(=N\NC(N)=O)C(C)(C)O
inactive: [1] 26.8% | [2] 16.9% | [3] 7.7% | [4] 12.4% | [5] 11.5% | [6] 13.6%

CC(O)CNC(=O)Nc1ccccc1 (stereo unspecified)
inactive: [1] -26.9% | [2] -26.8% | [3] -9.8% | [4] -5.25% | [5] 3.95% | [6] -17.6%

NC(=O)c1[nH]c(/N=N/c2nc[nH]c2C(N)=O)nc1N
inactive: [1] 24.9% | [2] 21.6% | [3] 9.95% | [4] -17.1% | [5] -4.65% | [6] 16.4%

CCCCCCCCCCCCCCCCN(O)C(=O)c1cnc[nH]1
inactive: [1] 29.8% | [2] 26.6% | [3] 30.2% | [4] 25.4% | [5] 11.1% | [6] 22.6%

COc1ccc(/C=C2\N=C(c3cc(OC)c(OC)c(OC)c3)OC2=O)cc1OC
inactive: [1] 7.1% | [2] 10.9% | [3] 8.5% | [4] 29.9% | [5] -1.85% | [6] 25.1%
